# Measurements: PubChem BioAssay (EPA / NIEHS)
# The source made the active and inactive calls. The calls were made as follows: active = hit-call score of the fitted dose curve at least 0.9, where 1 is the maximum; inactive = score below 0.9.
# How the values were obtained:
# Settings in all cases: mRNA level, 48 h; actives raise or lower the signal
# [1] = read-out: Cytochrome P450 (CYP2B6), CYP2B6 (gene 1555); assay: LTEA_HepaRG_CYP2B6: Life Technologies and Expression Analysis (LTEA) Assay for Cytochrome P450 (CYP2B6) using HepaRG (AID 2283481)
# How it was run: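 HepaRG cells plated 48 h, switched to serum-free induction medium, then dosed 48 h (8 points, half-log from 100 uM, 0.5% DMSO). RNA isolated; CYP2B6 expression measured by qRT-PCR; gain or loss fitted relative to DMSO.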
# [2] = read-out: Cytochrome P450 2C19 (Homo sapiens) (UniProt P33261); assay: LTEA_HepaRG_CYP2C19: Life Technologies and Expression Analysis (LTEA) Assay for CYP2C19 using HepaRG (AID 2283482)
# How it was run: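 Transcript levels of CYP2C19 were quantified by qRT-PCR after HepaRG cells were treated for 48 hours with test chemicals up to 100 uM (eight half-log concentrations, 0.5% DMSO vehicle). Gain or loss of signal was fitted relative to DMSO.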
# [3] = read-out: CYP2C8 (gene 1558); assay: LTEA_HepaRG_CYP2C8: Life Technologies and Expression Analysis (LTEA) Assay for CYP2C8 using HepaRG (AID 2283483)
# How it was run: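 This is a transcriptional endpoint in HepaRG cultures: 48 h exposure, highest concentration 100 uM. CYP2C8 mRNA is quantified by TaqMan qRT-PCR.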
# [4] = read-out: CYP2C9 (gene 1559); assay: LTEA_HepaRG_CYP2C9: Life Technologies and Expression Analysis (LTEA) Assay for CYP2C9 using HepaRG (AID 2283484)
# How it was run: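 Eight-point concentration-response (highest 100 uM, half-log dilutions) in HepaRG cells for 48 h; CYP2C9 expression by qRT-PCR normalized to ACTB, GAPDH, POLR2A. Bidirectional fit, DMSO baseline.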
# [5] = read-out: CYP2E1 (gene 1571); assay: LTEA_HepaRG_CYP2E1: Life Technologies and Expression Analysis (LTEA) Assay for CYP2E1 using HepaRG (AID 2283485)
# How it was run: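 Readout is qRT-PCR of CYP2E1 mRNA, normalized to three housekeeping genes and fitted bidirectionally against 0.5% DMSO. HepaRG cells were dosed 48 h at eight concentrations, highest 100 uM with half-log dilutions.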
# [6] = read-out: CYP4A11 (gene 1579); assay: LTEA_HepaRG_CYP4A11: Life Technologies and Expression Analysis (LTEA) Assay for CYP4A11 using HepaRG (AID 2283486)
# How it was run: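 HepaRG, 48 h chem exposure, 8 conc (100 uM top, half-log), 0.5% DMSO vehicle; qRT-PCR readout, housekeeping-gene normalized; bidirectional curve fit vs DMSO baseline.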
# [7] = read-out: Cytochrome P450 3A4 (Homo sapiens) (UniProt P08684); assay: LTEA_HepaRG_CYP3A4: Life Technologies and Expression Analysis (LTEA) Assay for CYP3A4 using HepaRG (AID 2283487)
# How it was run: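 Differentiated HepaRG cells, plated 48 h, then dosed 48 h in serum-free induction medium with 0.5% DMSO, 8 half-log concentrations up to 100 uM, duplicate. CYP3A4 mRNA by qRT-PCR, normalized to ACTB/GAPDH/POLR2A; bidirectional fit versus DMSO.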
# [8] = read-out: DNA damage-inducible transcript 3 (DDIT3), DDIT3 (gene 1649); assay: LTEA_HepaRG_DDIT3: Life Technologies and Expression Analysis (LTEA) Assay for DNA damage-inducible transcript 3 (DDIT3) using HepaRG (AID 2283488)
# How it was run: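 Cells are human HepaRG liver cells treated for 48 h with eight half-log concentrations up to 100 uM in 0.5% DMSO. Transcript levels come from qRT-PCR normalized to three housekeeping genes, with activity fitted in both directions relative to vehicle.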
# [9] = read-out: Pro-epidermal growth factor (Homo sapiens) (UniProt P01133); assay: LTEA_HepaRG_EGF: Life Technologies and Expression Analysis (LTEA) Assay for Epidermal growth factor (EGF) using HepaRG (AID 2283489)
# How it was run: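 HepaRG, 48 h dosing, 100 uM top, half-log x8, 0.5% DMSO. Readout: TaqMan qRT-PCR (Fluidigm array), housekeeping-normalized. Gain or loss of signal fit vs DMSO.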
# [10] = read-out: Early growth response protein 1 (EGR1) transcription factor, EGR1 (gene 1958); assay: LTEA_HepaRG_EGR1: Life Technologies and Expression Analysis (LTEA) Assay for Early growth response protein 1 (EGR1) transcription factor using HepaRG (AID 2283490)
# How it was run: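 EGR1 expression change in human HepaRG after 48 h chemical exposure, assessed by housekeeping-normalized qRT-PCR; concentration-response up to 100 uM, fitted in both directions against DMSO controls.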
# [11] = read-out: Ezrin (EZR), EZR (gene 7430); assay: LTEA_HepaRG_EZR: Life Technologies and Expression Analysis (LTEA) Assay for Ezrin (EZR) using HepaRG (AID 2283491)
# How it was run: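 EZR transcript levels came from Fluidigm qRT-PCR and were normalized to three housekeeping genes after 48 h chemical exposure of HepaRG cells. Dosing used an 8-point half-log series with a 100 uM top concentration in 0.5% DMSO, tested in duplicate; both directions were fitted versus vehicle.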
# [12] = read-out: Cytochrome P450 3A7 (Homo sapiens) (UniProt P24462); assay: LTEA_HepaRG_CYP3A7: Life Technologies and Expression Analysis (LTEA) Assay for CYP3A7 using HepaRG (AID 2283492)
# How it was run: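 Human HepaRG liver cells, 48 h post-plating, switched to serum-free induction medium and exposed in duplicate for 48 h. Dosing: 100 uM top, half-log dilutions, 8 points, 0.5% DMSO vehicle. Read-out: CYP3A7 mRNA, gain or loss fitted against DMSO baseline.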
# [13] = read-out: CYP3A5 (gene 1577); assay: LTEA_HepaRG_CYP3A5: Life Technologies and Expression Analysis (LTEA) Assay for CYP3A5 using HepaRG (AID 2283493)
# How it was run: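 Human HepaRG hepatic cells receive 48 h chemical treatment at eight concentrations (half-log steps from 100 uM) in 0.5% DMSO. Expression of CYP3A5 is quantified by Fluidigm qRT-PCR and normalized to three reference genes.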
# [14] = read-out: Cytochrome P450 4A22 (Homo sapiens) (UniProt Q5TCH4); assay: LTEA_HepaRG_CYP4A22: Life Technologies and Expression Analysis (LTEA) Assay for Cytochrome P450 4A22 (CYP4A22) using HepaRG (AID 2283495)
# How it was run: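 Readout is CYP4A22 transcript induction or loss, quantified by qRT-PCR and normalized to ACTB, GAPDH and POLR2A. Human HepaRG cells receive test chemicals for 48 h at eight half-log concentrations from 100 uM in 0.5% DMSO.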
# [15] = read-out: Glutathione S-Transferase (GSTA2), GSTA2 (gene 2939); assay: LTEA_HepaRG_GSTA2: Life Technologies and Expression Analysis (LTEA) Assay for Glutathione S-Transferase (GSTA2) using HepaRG (AID 2283497)
# How it was run: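 Oxidative-stress marker GSTA2 is quantified by TaqMan qRT-PCR in HepaRG cultures treated 48 h across an eight-point range to 100 uM. Expression is normalized to endogenous controls and compared with 0.5% DMSO vehicle.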
# [16] = read-out: Glutamate-cysteine ligase catalytic (GCLC), GCLC (gene 2729); assay: LTEA_HepaRG_GCLC: Life Technologies and Expression Analysis (LTEA) Assay for Glutamate-cysteine ligase catalytic (GCLC) using HepaRG (AID 2283498)
# How it was run: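 Oxidative-stress marker GCLC is measured as mRNA change in human HepaRG liver cells after 48 h chemical treatment in 0.5% DMSO, eight concentrations from 100 uM. Activity is fitted bidirectionally against vehicle.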
# [17] = read-out: growth arrest and DNA damage 45 (GADD45G), GADD45G (gene 10912); assay: LTEA_HepaRG_GADD45G: Life Technologies and Expression Analysis (LTEA) Assay for growth arrest and DNA damage 45 (GADD45G) using HepaRG (AID 2283499)
# How it was run: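 Gain or loss of GADD45G mRNA, quantified by TaqMan qRT-PCR against three housekeeping genes, is fitted in both directions relative to 0.5% DMSO. Human HepaRG cultures receive test chemical for 48 h at up to 100 uM.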
# [18] = read-out: Glutamate-cysteine ligase regulatory (GCLM), GCLM (gene 2730); assay: LTEA_HepaRG_GCLM: Life Technologies and Expression Analysis (LTEA) Assay for Glutamate-cysteine ligase regulatory (GCLM) using HepaRG (AID 2283500)
# How it was run: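 Endpoint is GCLM transcript level by qRT-PCR, normalized to three housekeeping genes, after 48 h chemical exposure of human HepaRG cells (0.5% DMSO vehicle, top 100 uM, half-log dilutions). Fitting was bidirectional relative to DMSO.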
# [19] = read-out: Fatty Acid-Binding Protein 1 (FABP1), FABP1 (gene 2168); assay: LTEA_HepaRG_FABP1: Life Technologies and Expression Analysis (LTEA) Assay for Fatty Acid-Binding Protein 1 (FABP1) using HepaRG (AID 2283494)
# How it was run: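 Values reflect bidirectional concentration-response fitting of FABP1 mRNA change against 0.5% DMSO controls. Human HepaRG cultures received eight half-log doses (top 100 uM) for 48 h; expression quantified by TaqMan qRT-PCR with housekeeping-gene normalization.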
# [20] = read-out: Cytochrome P450 7A1 (Homo sapiens) (UniProt P22680); assay: LTEA_HepaRG_CYP7A1: Life Technologies and Expression Analysis (LTEA) Assay for Cytochrome P450 7A1 (CYP7A1) using HepaRG (AID 2283496)
# How it was run: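 HepaRG, 48 h exposure, 8-pt half-log series from 100 uM, 0.5% DMSO vehicle, duplicates. Readout: TaqMan qRT-PCR mRNA vs three housekeeping genes; bidirectional curve fit against DMSO baseline.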
# Chain of Cytochrome P450 3A7 (Homo sapiens) (P24462 whole entry, looked up): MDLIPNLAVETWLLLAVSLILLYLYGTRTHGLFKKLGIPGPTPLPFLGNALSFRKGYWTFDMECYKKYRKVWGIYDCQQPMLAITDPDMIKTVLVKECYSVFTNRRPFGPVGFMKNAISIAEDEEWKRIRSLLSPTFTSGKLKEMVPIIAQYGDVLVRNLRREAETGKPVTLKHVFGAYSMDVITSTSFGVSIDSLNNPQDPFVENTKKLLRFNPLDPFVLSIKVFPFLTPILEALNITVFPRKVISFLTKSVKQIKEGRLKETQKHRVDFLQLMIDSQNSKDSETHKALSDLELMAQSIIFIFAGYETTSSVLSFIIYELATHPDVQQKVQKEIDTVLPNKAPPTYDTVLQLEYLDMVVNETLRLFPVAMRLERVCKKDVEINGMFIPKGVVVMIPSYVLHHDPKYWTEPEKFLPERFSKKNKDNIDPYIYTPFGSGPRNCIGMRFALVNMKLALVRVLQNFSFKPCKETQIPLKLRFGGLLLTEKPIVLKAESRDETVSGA
# Chain of Cytochrome P450 3A4 (Homo sapiens) (P08684 whole entry, looked up): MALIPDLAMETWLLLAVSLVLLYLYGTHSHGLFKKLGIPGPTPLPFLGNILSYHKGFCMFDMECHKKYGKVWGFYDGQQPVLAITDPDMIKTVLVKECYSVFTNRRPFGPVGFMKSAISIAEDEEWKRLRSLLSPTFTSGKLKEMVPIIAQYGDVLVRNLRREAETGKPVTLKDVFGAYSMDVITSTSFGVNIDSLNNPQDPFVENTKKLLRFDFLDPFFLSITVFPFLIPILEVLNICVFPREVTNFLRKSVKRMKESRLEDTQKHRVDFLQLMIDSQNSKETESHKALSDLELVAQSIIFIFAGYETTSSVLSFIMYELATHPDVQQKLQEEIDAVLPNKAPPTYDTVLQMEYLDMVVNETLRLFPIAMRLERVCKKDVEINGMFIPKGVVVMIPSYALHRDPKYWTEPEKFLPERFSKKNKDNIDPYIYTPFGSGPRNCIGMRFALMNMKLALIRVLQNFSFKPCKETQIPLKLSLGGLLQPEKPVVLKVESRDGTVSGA
# Chain of Cytochrome P450 2C19 (Homo sapiens) (P33261 whole entry, looked up): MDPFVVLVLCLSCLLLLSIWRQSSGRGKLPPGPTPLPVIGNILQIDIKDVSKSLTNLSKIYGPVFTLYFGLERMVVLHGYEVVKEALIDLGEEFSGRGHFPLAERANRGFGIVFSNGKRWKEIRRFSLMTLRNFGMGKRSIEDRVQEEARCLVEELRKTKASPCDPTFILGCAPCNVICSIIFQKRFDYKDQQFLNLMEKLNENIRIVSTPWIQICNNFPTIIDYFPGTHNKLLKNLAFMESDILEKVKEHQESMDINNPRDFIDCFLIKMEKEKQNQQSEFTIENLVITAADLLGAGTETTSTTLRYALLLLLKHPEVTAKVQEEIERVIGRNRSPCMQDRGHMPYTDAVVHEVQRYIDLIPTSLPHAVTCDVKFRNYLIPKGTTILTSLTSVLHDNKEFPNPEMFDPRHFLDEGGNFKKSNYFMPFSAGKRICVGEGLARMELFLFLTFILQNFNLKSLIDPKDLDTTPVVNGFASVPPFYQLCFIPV
smiles,measurement,setting,value
O=C(O)c1c(Cl)ccc2cc(Cl)cnc12,outcome,[1],inactive
same,outcome,[2],inactive
same,outcome,[3],inactive
same,outcome,[4],inactive
same,outcome,[5],inactive
same,outcome,[6],inactive
same,outcome,[7],inactive
same,outcome,[8],inactive
same,outcome,[9],inactive
same,outcome,[10],inactive
same,outcome,[11],inactive
same,outcome,[12],inactive
same,outcome,[13],inactive
same,outcome,[14],inactive
same,outcome,[15],inactive
same,outcome,[16],inactive
same,outcome,[17],inactive
same,outcome,[18],inactive
CO/N=C(/C1=NOCCO1)c1ccccc1Oc1ncnc(Oc2ccccc2Cl)c1F,AC50,[1],21.1 µM (active)
same,AC50,[2],29.5 µM (active)
same,AC50,[3],25.8 µM (active)
same,AC50,[4],25.2 µM (active)
same,AC50,[5],7.94 µM (active)
same,AC50,[6],14.2 µM (active)
same,AC50,[7],30.5 µM (active)
same,AC50,[8],25.1 µM (active)
same,outcome,[9],inactive
same,AC50,[10],12.7 µM (active)
same,AC50,[11],0.973 µM (active)
same,AC50,[13],23.3 µM (active)
same,AC50,[19],19.8 µM (active)
same,AC50,[14],20.5 µM (active)
same,AC50,[20],24 µM (active)
same,AC50,[15],28.4 µM (active)
same,outcome,[16],inactive
same,AC50,[17],18.4 µM (active)
same,AC50,[18],19.5 µM (active)
CCOP(=S)(OCC)Oc1nc(Cl)n(C(C)C)n1,AC50,[1],1.78 µM (active)
same,AC50,[2],12.7 µM (active)
same,outcome,[3],inactive
same,outcome,[4],inactive
same,AC50,[5],26.5 µM (active)
same,AC50,[6],42.3 µM (active)
same,AC50,[7],4.55 µM (active)
same,outcome,[8],inactive
same,outcome,[9],inactive
same,outcome,[10],inactive
same,outcome,[11],inactive
same,outcome,[12],inactive
same,outcome,[13],inactive
same,AC50,[14],35.9 µM (active)
same,outcome,[15],inactive
same,outcome,[16],inactive
same,outcome,[17],inactive
same,outcome,[18],inactive
CC(C)N1C(=O)c2ccccc2NS1(=O)=O,AC50,[1],50 µM (active)
same,outcome,[2],inactive
same,outcome,[3],inactive
same,outcome,[4],inactive
same,outcome,[5],inactive
same,outcome,[6],inactive
same,outcome,[7],inactive
same,outcome,[8],inactive
same,outcome,[9],inactive
same,outcome,[10],inactive
same,outcome,[11],inactive
same,outcome,[12],inactive
same,outcome,[13],inactive
same,outcome,[14],inactive
same,outcome,[20],inactive
same,outcome,[15],inactive
same,outcome,[16],inactive
same,outcome,[17],inactive
same,outcome,[18],inactive
COC(=O)c1c(C(F)F)nc(C(F)(F)F)c(C2=NCCS2)c1CC(C)C,AC50,[1],19.7 µM (active)
same,AC50,[2],50 µM (active)
same,AC50,[3],50 µM (active)
same,outcome,[4],inactive
same,AC50,[5],10.3 µM (active)
same,outcome,[6],inactive
same,AC50,[7],4.46 µM (active)
same,outcome,[8],inactive
same,outcome,[9],inactive
same,outcome,[10],inactive
same,outcome,[11],inactive
same,outcome,[13],inactive
same,outcome,[19],inactive
same,outcome,[14],inactive
same,outcome,[15],inactive
same,outcome,[16],inactive
same,outcome,[17],inactive
same,outcome,[18],inactive
CCOC(=O)C(C)OC(=O)c1cc(Oc2ccc(C(F)(F)F)cc2Cl)ccc1[N+](=O)[O-] (stereo unspecified),AC50,[1],11.5 µM (active)
same,AC50,[2],12.9 µM (active)
same,AC50,[3],12.8 µM (active)
same,outcome,[4],inactive
same,AC50,[5],36.6 µM (active)
same,AC50,[6],0.598 µM (active)
same,AC50,[7],4.78 µM (active)
same,outcome,[8],inactive
same,outcome,[9],inactive
same,AC50,[10],18.7 µM (active)
same,outcome,[11],inactive
same,AC50,[13],27.5 µM (active)
same,AC50,[19],14.5 µM (active)
same,AC50,[14],0.414 µM (active)
same,AC50,[20],50 µM (active)
same,AC50,[15],84.3 µM (active)
same,outcome,[16],inactive
same,AC50,[17],3.82 µM (active)
same,outcome,[18],inactive
